# Reference: PubChem BioAssay (EPA / NIEHS)
# The source made the active and inactive calls. Rule for the calls: active = hit-call score of the fitted dose curve at least 0.9, where 1 is the maximum; inactive = score below 0.9.
# Test: UKN5_HCS_SBAD2_cell_viability: Viability Assessment in the University of Konstanz (UKN) Leist Lab Neurite Outgrowth Assay in human iPSC-derived immature Dorsal Root Ganglia Neurons (UKN5) (AID 2284056)
# Procedure, shortened: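 iPSC-derived immature peripheral neurons (SBAD2) seeded on Matrigel with CHIR99021, SU5402 and DAPT, dosed 1 h later for 24 h. Viability from Hoechst H-33342 and calcein-AM live staining, high-content imaging; bidirectional fit versus DMSO.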
Structure (SMILES),AC50,outcome
CN(C)CCCN1c2ccccc2Sc2ccc(Cl)cc21,13.7 µM (active),
O=C1NC(=O)C(c2ccccc2)(c2ccccc2)N1,,inactive
